In PubChem BioAssay:
Active and inactive are the calls of the source.

What was measured:
[1] = A549 cell viability effects, profiling panel, calcein-AM fluorescence, 48 h, basal (AID 1162); conditions: higher = more signal
[2] = adipocyte viability effects, profiling panel, cell-based, 3T3-L1 adipocytes, calcein-AM fluorescence, 48 h, basal (AID 1163); conditions: 3T3-L1 adipocytes viability, higher = more signal
[3] = HepG2 cell viability effects, profiling panel, calcein-AM fluorescence, 48 h, basal (AID 1164); conditions: higher = more signal
[4] = MM1S cell viability effects, profiling panel, calcein-AM fluorescence, 48 h, basal (AID 1165); conditions: higher = more signal;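 also: viability of MM1S multiple myeloma cells under basal unstimulated conditions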
[5] = basal RPMI8226 viability, no added stimulus, profiling panel, cell-based, calcein-AM fluorescence, 48 h, PK04 Diversity Set (AID 1166); conditions: RPMI8226 myeloma viability, higher = more signal;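 also: cells grown under basal conditions without added stimulus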
[6] = basal HepG2 mitochondrial membrane potential changes, profiling panel, cell-based, JC-1 fluorescence, 24 h, 100 nL compound (AID 1167); conditions: higher = more signal
[7] = basal 3T3-L1 adipocyte mitochondrial potential changes, profiling panel, cell-based, JC-1 fluorescence, 3T3-L1 adipocytes, 24 h, 100 nL compound (AID 1168); conditions: JC-1 mitochondrial fluorescence, higher = more signal, called active from +8 up or from −8 down
[8] = basal RPMI8226 mitochondrial membrane potential changes, profiling panel, cell-based, JC-1 fluorescence, 24 h, 100 nL compound (AID 1169); conditions: RPMI8226 myeloma, JC-1 mitochondrial potential fluorescence, higher = more signal
[9] = basal MM1S mitochondrial membrane potential changes, profiling panel, cell-based, JC-1 fluorescence, 24 h, 100 nL compound (AID 1170); conditions: higher = more signal
[10] = A549 lung cancer cell viability effects, profiling panel, resazurin fluorescence, 24 h, PK04 Diversity Set (AID 1171); conditions: higher = more signal, called active from +8 up or from −8 down
Also: test concentration not given here.

| SMILES | z-score [1] | z-score [2] | z-score [3] | z-score [4] | z-score [5] | z-score [6] | z-score [7] | z-score [8] | z-score [9] | z-score [10] |
| --- | --- | --- | --- | --- | --- | --- | --- | --- | --- | --- |
| CCCC1(C(=O)OC)C=C2C(=C(C)C(=O)C2C)CN1 (stereo not given) | -1.48 | -1.07 | -0.806 | -0.44 | -1.03 | -1.96 | -1.16 (inactive) | -0.0212 | -0.974 | -0.727 (inactive) |
| C=CCNC(=O)[C@H]1[C@@H]2C(=O)O[C@@H](c3ccccc3)[C@@H](c3ccccc3)N2[C@@H](c2ccccc2OCCO)[C@]12C(=O)N(C(=O)OCCOC)c1ccc(C#CC3(O)CCCCCC3)cc12 | -0.293 | 0.905 | -0.0307 | -3.15 | -4.56 | -0.341 | 1.18 (inactive) | -1.14 | -1.7 | -2.4 (inactive) |
| O=C1N(CCS(=O)(=O)c2ccccc2)c2ccccc2[C@H]2OC(c3ccc(OCCCO)cc3)=N[C@@]12Cc1ccccc1 | -0.386 | 0.726 | -0.763 | -2.18 | -2.65 | -0.654 | 0.777 (inactive) | -1.19 | -2.19 | -1.02 (inactive) |
| C=CCC(OC(C)=O)[C@@H]1[C@@H](N(Cc2cccc3ccccc23)C(=O)Cc2ccc(F)cc2)c2cc(OCCCO)ccc2N1C(=O)c1ccc2ccccc2c1 (stereo not given in full) | 0.937 | 1 | 0.975 | -0.222 | -0.754 | 2.9 | -0.249 (inactive) | -0.774 | -0.45 | 1.25 (inactive) |
| CN(C)c1ccc(C(O)C2C=CC3C(=O)NC(=O)C3N2Nc2ccccn2)cc1 (stereo not given) | -0.8 | -0.358 | -0.331 | -0.286 | -0.333 | -1.21 | -0.339 (inactive) | -0.492 | 0.468 | -0.348 (inactive) |
| O=C1C[C@]2(c3ccc([N+](=O)[O-])cc3)C(=O)N(C3CC3)c3cc(CO)ccc3[C@H]2N1CC12CC3CC(CC(C3)C1)C2 | 0.207 | 0.368 | -0.67 | 0.352 | -0.947 | -0.148 | -0.837 (inactive) | 0.787 | -1.1 | -0.452 (inactive) |
| CC(C)N1C(=O)C[C@@](C(=O)NC2CC2)(c2ccc([N+](=O)[O-])cc2)[C@H]1c1ccc(CO)cc1 | 0.219 | 1.98 | 1.03 | 0.941 | -1.73 | 0.347 | -0.0995 (inactive) | -0.416 | 0.059 | -0.0786 (inactive) |
| COc1ccc([Si](C)(C)[C@H]2[C@H](CC(=O)N3Cc4ccccc4C[C@H]3CO)O[C@@]3(C(=O)N(Cc4ccc(N5CCOC5=O)cc4)c4ccccc43)[C@@H]2C)cc1 | -0.135 | 1.35 | -0.919 | -2.92 | -4.23 | -0.0556 | 0.19 (inactive) | -1.04 | -1.94 | -0.0717 (inactive) |
| CCOC(=O)C1=CC[C@@H](c2ccccc2)N(S(=O)(=O)c2ccc(C)cc2)[C@H]1c1ccccc1 | -0.84 | -1.5 | -0.634 | -1.79 | 0.229 | 1.61 | -1.29 (inactive) | -1.04 | -0.0355 | 1.44 (inactive) |
| CCOC(=O)C=Cc1cccc(C)c1O | -0.877 | 0.407 | -0.833 | -0.536 | -0.731 | -0.768 | -0.0308 (inactive) | -0.642 | -1.16 | -0.871 (inactive) |
| O=C(c1ccccc1)N1C(=O)[C@]2(Cc3ccccc31)N=C(c1ccc(OCCCO)cc1)O[C@@H]2c1ccccc1 | -1.84 | 0.736 | -2.44 | -3.55 | -4.35 | -2.26 | -0.0262 (inactive) | -1.18 | -2.17 | -2.83 (inactive) |
| O=C1CS(=O)(=O)C(c2cccc([N+](=O)[O-])c2)N1c1ccccc1 (stereo not given) | 1.02 | 0.116 | 1.46 | 0.637 | 1.22 | 1.24 | -0.662 (inactive) | -0.141 | 2.21 | 0.0249 (inactive) |
| CC(C)C(O)C1C=CC2C(=O)N(c3ccccc3)C(=O)C2N1Nc1ccccc1 (stereo not given) | -1.17 | -0.68 | -0.917 | -0.528 | -1.03 | -1.6 | -0.855 (inactive) | 0.0949 | -1.35 | 0.184 (inactive) |
| OCCCC1=CC(c2ccc(CN3CCCC3)cc2)N(Cc2cc3c(cc2Br)OCO3)CC1 (stereo not given) | -0.8 | 1.07 | 0.552 | -2.99 | 0.866 | 1.72 | -0.261 (inactive) | 0.406 | 0.0254 | 0.731 (inactive) |
| NC(=O)[C@@]1(Cc2ccccc2)COC(c2ccc(OCCCO)cc2)=N1 | -0.291 | -0.0025 | 0.532 | 0.064 | -0.453 | -0.798 | -0.392 (inactive) | -0.759 | -0.172 | 0.138 (inactive) |
| C=C[C@@H](OC)[C@H](OC(=O)Nc1ccc(OC)cc1)c1ccc(O)c(F)c1 | -0.705 | 0.792 | -0.723 | -2.17 | -2.47 | -2.82 | -1.1 (inactive) | -0.276 | -0.0233 | -0.0973 (inactive) |
| O=C(NCCN1CCOCC1)[C@@H]1c2ccccc2C(=O)N(Cc2ccccc2Cl)[C@H]1c1ccc(CO)cc1 | 0.53 | -0.249 | 1.15 | -0.142 | 0.125 | 3.16 | 0.64 (inactive) | -0.695 | -0.408 | 0.59 (inactive) |
| COCCOC(=O)N1C(=O)[C@@]2(c3cc(C#CCNC(N)=O)ccc31)[C@H](C(N)=O)[C@H]1C(=O)O[C@H](c3ccccc3)[C@H](c3ccccc3)N1[C@@H]2c1ccccc1OCCO | 0.533 | 0.0371 | -0.362 | -1.24 | 0.458 | -2.02 | -0.278 (inactive) | -0.159 | 0.244 | 0.291 (inactive) |
| CCOC(=O)C1=C[C@@H](c2ccccc2)N(S(=O)(=O)c2ccc(C)cc2)[C@H]1c1ccc(OC)cc1 | -0.841 | -0.0112 | -0.157 | -0.62 | -0.926 | 1.03 | -0.708 (inactive) | 0.692 | -0.441 | 1.63 (inactive) |
| CO[C@H]1O[C@H](CO)[C@@H](OC(=O)CCc2ccccc2)[C@@H]2OC(=O)[C@@H](Cc3ccccc3)C/C=C/C[C@H](Cc3ccccc3)C(=O)O[C@@H]12 | 1.7 | 0.271 | 0.514 | -0.753 | -0.711 | 0.358 | 0.669 (inactive) | 0.578 | -0.946 | 1.2 (inactive) |
| O=C(O)[C@@H]1C[C@@H]2C(=O)N3CCC[C@H]3C(=O)N2[C@@H]1c1ccc(O)cc1 | -0.335 | 1.13 | -0.763 | -3.42 | 0.0242 | 0.0357 | -0.184 (inactive) | -0.704 | -1.34 | -0.609 (inactive) |
| CCCC=C(CCC)[C@@H](NC(=O)c1cccs1)c1ccc(C(=O)OC)cc1 | 0.126 | -0.302 | -0.125 | 0.388 | 0.45 | -0.115 | -0.0911 (inactive) | 0.973 | -0.997 | 0.902 (inactive) |
| CN(C)CCCCCCNC(=O)[C@@H]1C[C@@H]2C(=O)N3CCC[C@H]3C(=O)N2[C@@H]1c1cccc(OCCO)c1 | -0.84 | -0.314 | -0.679 | -0.592 | -0.156 | -1.06 | 0.444 (inactive) | 0.605 | 0.784 | -0.954 (inactive) |
| COC(=O)C1=CC(CCCO)=CC(c2ccc(CN3CCCC3)cc2)N(Cc2cccc(OC(F)(F)F)c2)C=C1C(=O)OC (stereo not given) | 0.589 | -0.0684 | 1.34 | 1.04 | -0.413 | 3.57 | 0.395 (inactive) | 0.121 | 0.593 | -1.16 (inactive) |
| COC(=O)c1c(CC[C@@H](CO)NC(=O)N2CCC[C@H]2Cn2cc(C3(O)CCCCC3)nn2)oc(C(C)=O)c1C(=O)OC | -0.615 | 0.209 | -0.513 | 0.205 | 0.577 | 0.223 | -0.629 (inactive) | -0.667 | -0.38 | -0.168 (inactive) |
| CCCCC(CC)C(O)C1C=CC2C(=O)N(C)C(=O)C2N1Nc1ccccc1 (stereo not given) | -0.959 | -1.12 | -0.195 | -0.0591 | -0.885 | -1.02 | -1.03 (inactive) | -0.3 | -0.348 | -0.83 (inactive) |
| CC(C)c1ccc(NN2C(C(O)c3ccc(C#N)cc3)C=CC3C(=O)N(c4ccccc4)C(=O)C32)cc1 (stereo not given) | -0.0204 | -0.708 | -0.21 | -0.303 | -0.0634 | -1.22 | -0.662 (inactive) | 0.629 | 0.179 | -1.28 (inactive) |
| COc1ccc(C#Cc2ccc3c(c2)[C@]2(C(=O)N3)[C@H](C(=O)O)[C@H]3C(=O)O[C@H](c4ccccc4)[C@H](c4ccccc4)N3[C@@H]2c2ccc(O)cc2)cc1 | -0.483 | 1.65 | -0.176 | -2.61 | -3.91 | -3.99 | -1.15 (inactive) | -0.85 | -0.623 | 0.199 (inactive) |
